Laboratory results from PubChem BioAssay (NCATS).
Inconclusive results are not listed. The source made the active and inactive calls. Calls come from the whole dose curve; as a rule, active = well fitted curve in the direction sought with a large enough effect; inconclusive = small, poorly fitted or top-dose-only effect, or another doubt; inactive = no such curve, though single readings can be large; an effect the other way counts as inactive or inconclusive.

Columns and labels:
[1] = Vero cells viability qHTS for Zika virus inhibitors (AID 1347167)
How it was run: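 Counter-screen for cytotoxicity of hits from NS2B-NS3 protease qHTS. Overnight-attached cells (2.5 x 10^5 cells/mL, DMEM/4% FBS) were dosed in titration, incubated 24 to 48 hours, then assayed by CellTiter Glo.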

[2] = Tertiary RLuc qRT-PCR qHTS assay for Zika virus inhibitors (AID 1347169); note: top concentration of the series differs between compounds; nearly all actives have a fitted effect of over 55% in size
How it was run: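 Vero, 1,000 cells/well, o/n 37 C; cpd pinned in DMSO; ZIKV-RLuc Cambodian, MOI 1-2, 48-72 h 37 C; live-cell RLuc substrate, lum read at 1-1.5 h.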

[3] = OV-KATE Cancer Cell Toxicity qHTS against the NCATS CANVASS Library (AID 1347345)
How it was run: (§1)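 1000 cells/well seeded and rested 4 h at 37 °C before pin transfer of compounds in an 11-pnt series. Exposure 72 h at 37 °C/5% CO2; viability by CellTiter-Glo luminescence after 15 min at room temperature.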

[4] = HPAF-II Cancer Cell Toxicity qHTS against the NCATS CANVASS Library (AID 1347346); note: nearly all actives have a fitted effect of over 55% in size
How it was run: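 HPAF-II cells at 1000 cells/well were treated with an 11-point concentration series for 72 hours at 37 degrees C. Viability read by CellTiter-Glo luminescence.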

[5] = UWB1.289 Cancer Cell Toxicity qHTS against the NCATS CANVASS Library (AID 1347347); note: nearly all actives have a fitted effect of over 60% in size
How it was run: as §1

[6] = OV-SAHO Cancer Cell Toxicity qHTS against the NCATS CANVASS Library (AID 1347348); note: nearly all actives have a fitted effect of over 55% in size
How it was run: as §1

[7] = Panc-1005 Cancer Cell Toxicity qHTS against the NCATS CANVASS Library (AID 1347349); note: nearly all actives have a fitted effect of over 60% in size
How it was run: as §1

[8] = SW1088 Cancer Cell Toxicity qHTS against the NCATS CANVASS Library (AID 1347350); note: nearly all actives have a fitted effect of over 75% in size
How it was run: as §1

[9] = U-118MG Cancer Cell Toxicity qHTS against the NCATS CANVASS Library (AID 1347351)
How it was run: as §1

[10] = COV-362 Cancer Cell Toxicity qHTS against the NCATS CANVASS Library (AID 1347352)
How it was run: (§2)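 Cells at 1000/well were given compound 4 h after plating in an 11-point series. Viability was read by CellTiter-Glo luminescence after 72 h at 37 degrees C.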

[11] = A2780 Cisplatin Sensitive Ovarian Cancer Cell Toxicity qHTS against the NCATS CANVASS Library (AID 1347353); settings: A2780 ovarian cancer viability, ATPLite luminescence, 72 h; at 46.1 µM (top of the series); note: nearly all actives have a fitted effect of over 60% in size
How it was run: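 A2780 cells, 750/well, settled 4 h at 37 °C, then treated with an 11-point compound series for 72 h. Viability was read as ATPLite luminescence after 10 min at room temperature, with bortezomib as control.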

[12] = UWB1.289-WTBRCA1 Cancer Cell Toxicity qHTS against the NCATS CANVASS Library (AID 1347354)
How it was run: as §2

[13] = HPAF-II 24hr Apoptosis Induction qHTS against the NCATS CANVASS Library (AID 1347356)
How it was run: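 HPAF-II cells (500/well) exposed to compounds in 11-point series for 24 h at 37 degrees C; caspase-3/7 activity read by Caspase-Glo luminescence after 15 min at room temperature. Doxorubicin titration as control.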

[14] = HEK293 18hr Apoptosis Induction qHTS against the NCATS CANVASS Library (AID 1347357)
How it was run: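 Cells seeded at 500/well in DMEM + 10% FBS. Compounds pinned, 11 concentrations. 18 h, 37 degrees C/5% CO2. Caspase-Glo 3/7 added, 15 min RT dark, luminescence read.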

[15] = HPAF-II 12hr Apoptosis Induction qHTS against the NCATS CANVASS Library (AID 1347358)
How it was run: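 HPAF-II cells, 500/well in DMEM + 10% FBS, exposed 12 hours at 37 degrees C to compound (11-point). Caspase-Glo 3/7 added for 15 min at room temperature; luminescence reflects caspase-3/7 activity.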

[16] = HEK293 24hr Apoptosis Induction qHTS against the NCATS CANVASS Library (AID 1347359)
How it was run: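 HEK293 cells (500/well, DMEM + 10% FBS) were exposed to compounds in an 11-point series for 24 hours at 37 degrees C, then caspase-3/7 activity was read by Caspase-Glo DEVD luciferase luminescence after 15 min.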

[17] = HPAF-II 18hr Apoptosis Induction qHTS against the NCATS CANVASS Library (AID 1347360)
How it was run: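 Seed HPAF-II cells at 500/well in DMEM + 10% FBS, pin-transfer compounds, incubate 18 hours at 37 degrees C/5% CO2, add Caspase-Glo 3/7 reagent, wait 15 min, read luminescence.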

Measured: Potency

COc1ccc(Br)cc1S(=O)(=O)NC(=O)/C=C/c1ccccc1Cc1ccc2ccccc2c1
inactive: [1]

O=C1NC(=O)/C(=C/c2ccc(-c3ccc(F)cc3O)o2)S1
inactive: [2]

O=C(O)c1cc(O)c(O)c(O)c1
not listed: [1] | [2]
inactive: all other assays above

O=c1cc(-c2ccccc2)oc2c(O)c(O)ccc12
inactive: [4] | [13] | [14] | [15] | [16] | [17]
